Source: PubChem BioAssay (Tox21)
Records with an inconclusive call do not appear. A call without a number means that no potency is given here. Unmarked numbers belong to inactive results. Calls of active or inactive are those of the source. Unless noted, calls come from the whole dose curve; as a rule, active = well fitted curve in the direction sought with a large enough effect in the repeat runs; inconclusive = weak or mixed curves; inactive = no such curve, though single readings can be large; an effect the other way counts as inactive or inconclusive.

Key:
[1] = molecular target: Luciferin 4-monooxygenase (Photinus pyralis) (UniProt P08659); experiment: qHTS assay to identify small molecule inhibitors of firefly luciferase (AID 1224835); note: series mostly up to about 120 µM; nearly all actives have a fitted effect of over 25% in size
How it was run: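 Biochemical qHTS: compounds run as interplate titrations against purified firefly enzyme, with D-luciferin and ATP each at its KM concentration. Light output recorded by CCD imaging.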

[2] = qHTS assay to identify small molecule agonists of the constitutive androstane receptor (CAR) signaling pathway - cell viability counter screen (AID 1224836); note: series mostly up to about 92 µM; nearly all actives have a fitted effect of over 45% in size
How it was run: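 Double-stable HepG2 hepatoma cells (hCAR plus CYP2B6-2.2kb) are treated for 23 h at 37 C with test compounds in 15-point concentration series. PK11195 at 0.75 uM final is co-added. Cell viability is quantified by CellTiter-Fluor.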

[3] = qHTS assay to identify small molecule antagonists of the constitutive androstane receptor (CAR) signaling pathway - cell viability counter screen (AID 1224837); note: series mostly up to about 92 µM; nearly all actives have a fitted effect of over 45% in size
How it was run: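 Cells are seeded, rested 4 hr at 37 C/5% CO2, dosed with compound (15-point series) and 50 nM CITCO, incubated a further 23 hr, and then CellTiter-Fluor reagent is added before fluorescence is read. The line is HepG2 with stable hCAR and CYP2B6-2.2kb.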

[4] = qHTS assay to identify small molecule antagonists of the estrogen related receptor signaling pathway with the pleiotropic PPARgamma coactivator (PGC) from Tox21 10K library (AID 1224841; call rule not given here; note: series mostly up to about 92 µM; actives are mostly falling curves and most rising ones were filed inactive; nearly all actives have a fitted effect of over 50% in size)
How it was run: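 Cells stably carrying the PGC/ERR reporter, seeded at 2,000 per well, received pin-transferred compounds 6 h post-plating. Exposure lasted 18 h at 37 C. Signal: One-Glo luminescence.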

[5] = qHTS assay to identify small molecule agonists of the estrogen related receptor signaling pathway with the pleiotropic PPARgamma coactivator (PGC) from Tox21 10K library (AID 1224842); note: nearly all actives have a fitted effect of over 15% in size; note: potency is the fitted concentration of half-maximal effect
How it was run: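 PGC/ERR reporter cell line, 2,000 cells per well, incubated 6 h at 37 C before 23 nL compound in DMSO was added. After 18 h at 37 C, One-Glo luminescence read following 30 min at room temperature.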

[6] = molecular target: Thyrotropin receptor (Homo sapiens) (UniProt P16473); experiment: qHTS assay to identify small molecule agonists of the thyroid stimulating hormone receptor (TSHR) signaling pathway (AID 1224843; calls by dose curve; note: nearly all actives have a fitted effect of over 45% in size; note: potency is the fitted concentration of half-maximal effect)
How it was run: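 HEK293/TSHR, 800 cells/well; cpd 30 min RT; add cAMP-d2 + anti-cAMP-cryptate, 1 h RT; fluorescence read on plate reader. 15-pt titration, n=3.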

[7] = qHTS assay to identify small molecule agonists of the hypoxia (HIF-1) signaling pathway - cell viability counter screen (AID 1224844; calls by dose curve; note: nearly all actives have a fitted effect of over 50% in size; note: potency is the fitted concentration of half-maximal effect)
How it was run: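 Viability counter screen: HRE-bla ME-180 cells plated 5 hrs before compound addition, treated 17 hrs at 37C and 5% CO2, then CellTiter-Glo added after the FRET reporter read; luminescence after 30 min.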

[8] = qHTS assay to identify small molecule antagonists of the estrogen related receptor signaling pathway with the pleiotropic PPARgamma coactivator (PGC) from Tox21 10K library - cell viability counter screen (AID 1224840; active = well fitted cell-killing curve with a large enough effect in the repeat runs, not every such curve was filed as active; note: nearly all actives have a fitted effect of over 40% in size; note: potency is the fitted concentration of half-maximal effect)
How it was run: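 Cell viability is measured by CellTiter-Fluor fluorescence in PGC/ERR cells that receive compounds after a 6-hour attachment period and are then incubated 17.5 hours at 37 C.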

Chain of Luciferin 4-monooxygenase (Photinus pyralis) (P08659 whole entry, looked up): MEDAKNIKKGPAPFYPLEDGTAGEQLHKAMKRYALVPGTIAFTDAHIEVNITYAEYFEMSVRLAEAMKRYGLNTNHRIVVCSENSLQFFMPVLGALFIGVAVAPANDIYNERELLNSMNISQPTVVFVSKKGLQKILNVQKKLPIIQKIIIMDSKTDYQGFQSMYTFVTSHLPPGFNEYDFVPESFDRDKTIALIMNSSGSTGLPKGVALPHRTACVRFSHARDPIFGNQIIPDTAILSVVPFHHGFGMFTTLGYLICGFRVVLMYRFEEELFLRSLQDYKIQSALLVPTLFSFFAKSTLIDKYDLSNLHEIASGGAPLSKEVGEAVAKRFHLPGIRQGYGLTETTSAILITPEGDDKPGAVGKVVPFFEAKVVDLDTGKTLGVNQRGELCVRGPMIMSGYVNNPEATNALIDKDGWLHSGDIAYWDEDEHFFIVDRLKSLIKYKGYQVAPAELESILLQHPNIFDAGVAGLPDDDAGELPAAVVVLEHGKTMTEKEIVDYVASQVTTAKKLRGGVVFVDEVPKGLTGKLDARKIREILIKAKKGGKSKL
Chain of Thyrotropin receptor (Homo sapiens) (P16473 whole entry, looked up): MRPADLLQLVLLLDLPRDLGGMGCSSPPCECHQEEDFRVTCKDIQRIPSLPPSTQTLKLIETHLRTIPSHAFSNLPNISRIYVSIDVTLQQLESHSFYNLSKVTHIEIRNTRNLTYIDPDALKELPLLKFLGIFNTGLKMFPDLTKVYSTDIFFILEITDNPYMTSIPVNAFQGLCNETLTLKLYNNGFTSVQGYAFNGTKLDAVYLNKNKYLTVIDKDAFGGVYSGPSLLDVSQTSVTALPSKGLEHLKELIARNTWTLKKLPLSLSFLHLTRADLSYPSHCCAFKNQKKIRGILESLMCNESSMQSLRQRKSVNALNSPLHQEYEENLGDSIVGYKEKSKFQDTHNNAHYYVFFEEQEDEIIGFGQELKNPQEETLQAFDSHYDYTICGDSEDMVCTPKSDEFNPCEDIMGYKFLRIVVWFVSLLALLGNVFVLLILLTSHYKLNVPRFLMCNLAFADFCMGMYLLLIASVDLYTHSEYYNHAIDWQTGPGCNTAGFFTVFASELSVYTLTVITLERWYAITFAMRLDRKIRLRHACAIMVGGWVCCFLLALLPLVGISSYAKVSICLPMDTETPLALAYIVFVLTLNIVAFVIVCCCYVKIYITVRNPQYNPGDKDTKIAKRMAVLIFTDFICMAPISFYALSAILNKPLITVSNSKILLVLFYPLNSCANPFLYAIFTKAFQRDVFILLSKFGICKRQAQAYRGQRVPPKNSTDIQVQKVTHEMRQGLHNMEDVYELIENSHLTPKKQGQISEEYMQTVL

With O=S(=O)(O)c1cc(S(=O)(=O)O)c2ccc3c(S(=O)(=O)O)cc(S(=O)(=O)O)c4ccc1c2c43 the activity change, negative = inhibition [1] was -0.173% [at 23.6 µM], the viability change, negative = cytotoxic [2] was 3.39% [at 19 µM] and the activity change, negative = cytotoxicity [3] was 0.0028% [at 19 µM]. It also gave an activity, negative = inhibition [4] of 13.5% [at 19 µM], an activation [5] of 0.18% [at 19 µM] and an activation [6] of -6.64% [at 19 µM]. For the same compound, the activity change, negative = cytotoxicity [7] was 1.23% [at 15.8 µM].
With Clc1cc(Cl)c(-c2c(Cl)c(Cl)cc(Cl)c2Cl)cc1Cl the Potency [1] was “inactive”, the Potency [2] was “inactive” and the Potency [3] was “inactive”. The Potency [8] was “inactive”, the Potency [4] was “inactive” and the Potency [6] was “inactive”. The Potency [7] was “inactive”.
With Oc1c(Br)cc(Br)c2cccnc12 the Potency [1] was “inactive”, the Potency [2] was “inactive” and the Potency [3] was “inactive”. The Potency [4] was “inactive”, the Potency [5] was 29.8 µM (active) and the Potency [6] was “inactive”.
With Cc1cc(=O)[nH]c(=O)[nH]1 the Potency [1] was “inactive”, the Potency [2] was “inactive” and the Potency [3] was “inactive”. For the same compound, the Potency [8] was “inactive”, the Potency [6] was “inactive” and the Potency [7] was “inactive”.
In the case of O=Cc1ccc(F)cc1, the Potency [1] is reported as “inactive”, the Potency [2] is reported as “inactive” and the Potency [3] is reported as “inactive”. The Potency [8] was “inactive”, the Potency [6] was “inactive” and the Potency [7] was “inactive”.
In the case of O=S(=O)(O)CCCN1CCOCC1, the Potency [1] is reported as “inactive”, the Potency [2] is reported as “inactive” and the Potency [3] is reported as “inactive”. The Potency [8] was “inactive”, the Potency [4] was “inactive” and the Potency [5] was “inactive”. The Potency [6] was “inactive” and the Potency [7] was “inactive”.
With CCCCCCCC(=O)OCC the Potency [1] was “inactive”, the Potency [2] was “inactive” and the Potency [3] was “inactive”. The Potency [8] was “inactive”, the Potency [4] was “inactive” and the Potency [5] was “inactive”. The Potency [6] was “inactive” and the Potency [7] was “inactive”.
In the case of O=C(O)CCn1c2c(c3ccccc31)C[C@H](NS(=O)(=O)c1ccc(F)cc1)CC2, the Potency [1] is reported as “inactive”, the Potency [2] is reported as “inactive” and the Potency [3] is reported as “inactive”. The Potency [8] was “inactive” and the Potency [7] was “inactive”.
For CC(=O)Nc1ccc(O)cc1, the Potency [1] was “inactive”, the Potency [2] was “inactive” and the Potency [3] was “inactive”. The Potency [8] was “inactive” and the Potency [7] was “inactive”.
With C/C=C/c1ccc(OC)c(OC)c1 the Potency [1] was “inactive”, the Potency [2] was “inactive” and the Potency [3] was “inactive”. For the same compound, the Potency [8] was “inactive”, the Potency [6] was “inactive” and the Potency [7] was “inactive”.
With CCCCCCC(C)Nc1ccc(Nc2ccccc2)cc1 (stereo not given) the Potency [1] was “inactive”, the Potency [2] was “inactive” and the Potency [3] was “inactive”. For the same compound, the Potency [8] was “inactive” and the Potency [6] was “inactive”.
With c1ccc(Sc2ccccc2)cc1 the Potency [1] was “inactive”, the Potency [2] was “inactive” and the Potency [3] was “inactive”. For the same compound, the Potency [8] was “inactive” and the Potency [7] was “inactive”.
For CCCCCCCCCCCCCCCC, the Potency [1] was “inactive”, the Potency [2] was “inactive” and the Potency [3] was “inactive”. For the same compound, the Potency [8] was “inactive”, the Potency [4] was “inactive” and the Potency [5] was “inactive”. For the same compound, the Potency [6] was “inactive” and the Potency [7] was “inactive”.
With COC(=O)CC(C)CCC=C(C)C (stereo not given) the Potency [1] was “inactive”, the Potency [2] was “inactive” and the Potency [3] was “inactive”. For the same compound, the Potency [8] was “inactive”, the Potency [5] was “inactive” and the Potency [7] was “inactive”.
For Clc1cccnc1, the Potency [1] was “inactive”, the Potency [2] was “inactive” and the Potency [3] was “inactive”. For the same compound, the Potency [8] was “inactive”, the Potency [6] was “inactive” and the Potency [7] was “inactive”.
In the case of CCC(=O)CC(C)CC (stereo not given), the activity change, negative = inhibition [1] is reported as 4.97% [at 0.435 µM], the viability change, negative = cytotoxic [2] is reported as -0.276% [at 0.349 µM] and the activity change, negative = cytotoxicity [3] is reported as 5.84% [at 0.349 µM]. For the same compound, the viability change, negative = cytotoxic [8] was 0.87% [at 0.349 µM], the activation [6] was 6.29% [at 0.349 µM] and the activity change, negative = cytotoxicity [7] was 2.65% [at 0.29 µM].
For CCCCCCC(C)OC(=O)COc1nc(F)c(Cl)c(N)c1Cl (stereo not given), the Potency [1] was “inactive”, the Potency [2] was “inactive” and the Potency [3] was “inactive”. The Potency [8] was “inactive”, the Potency [4] was “inactive” and the Potency [5] was “inactive”. For the same compound, the Potency [7] was “inactive”.
In the case of CCCCCCCCCCc1ccccc1, the Potency [1] is reported as “inactive”, the Potency [2] is reported as “inactive” and the Potency [3] is reported as “inactive”. For the same compound, the Potency [8] was “inactive”, the Potency [4] was “inactive” and the Potency [5] was “inactive”. For the same compound, the Potency [7] was “inactive”.
In the case of CCc1c(C(=O)O)c(=O)cnn1-c1ccc(Cl)cc1, the Potency [1] is reported as “inactive”, the Potency [2] is reported as “inactive” and the Potency [3] is reported as “inactive”. For the same compound, the Potency [8] was “inactive”, the Potency [4] was “inactive” and the Potency [5] was “inactive”. The Potency [6] was “inactive” and the Potency [7] was “inactive”.
With CCCCC(CC)COC(=O)c1ccc(O)cc1 (stereo not given) the Potency [1] was “inactive”, the Potency [2] was “inactive” and the Potency [3] was “inactive”. For the same compound, the Potency [8] was “inactive”, the Potency [6] was “inactive” and the Potency [7] was 49 µM (active).
In the case of Cc1cc(C)c(C=O)c(C)c1, the Potency [1] is reported as “inactive”, the Potency [2] is reported as “inactive” and the Potency [3] is reported as “inactive”. The Potency [6] was “inactive” and the Potency [7] was “inactive”.
With Cn1cccc1 the Potency [1] was “inactive”, the Potency [2] was “inactive” and the Potency [3] was “inactive”. For the same compound, the Potency [8] was “inactive”, the Potency [4] was “inactive” and the Potency [5] was “inactive”. The Potency [6] was “inactive” and the Potency [7] was “inactive”.
With CC(C)=CC1CC(C)CCO1 (stereo not given) the Potency [1] was “inactive”, the Potency [2] was “inactive” and the Potency [3] was “inactive”. The Potency [8] was “inactive”, the Potency [6] was “inactive” and the Potency [7] was “inactive”.
In the case of CCCCCCCC(C)=O, the Potency [1] is reported as “inactive”, the Potency [2] is reported as “inactive” and the Potency [3] is reported as “inactive”. For the same compound, the Potency [8] was “inactive”, the Potency [6] was “inactive” and the Potency [7] was “inactive”.
C=C/C=C/C=C/CCCCC gave an activity change, negative = inhibition [1] of 0.374% [at 23.6 µM], a viability change, negative = cytotoxic [2] of -0.14% [at 19 µM] and an activity change, negative = cytotoxicity [3] of -1.33% [at 19 µM]. The viability change, negative = cytotoxic [8] was -9.87% [at 19 µM], the activation [5] was 0.0738% [at 19 µM] and the activation [6] was -9.38% [at 19 µM]. It also gave an activity change, negative = cytotoxicity [7] of -12% [at 15.8 µM].
For CCC(C)c1ccccc1 (stereo not given), the Potency [1] was “inactive”, the Potency [2] was “inactive” and the Potency [3] was “inactive”. For the same compound, the Potency [8] was “inactive”, the Potency [6] was “inactive” and the Potency [7] was “inactive”.
With CC1CCCCN1CCCOC(=O)c1ccc(OC2CCCCC2)cc1 (stereo not given) the Potency [1] was “inactive”, the Potency [2] was “inactive” and the Potency [3] was “inactive”. The Potency [8] was “inactive”, the Potency [4] was “inactive” and the Potency [5] was “inactive”. The Potency [6] was 26.6 µM (active) and the Potency [7] was “inactive”.
In the case of CC(C)(C)c1cc(/C=C2\SC(=N)NC2=O)cc(C(C)(C)C)c1O, the Potency [1] is reported as “inactive”, the Potency [2] is reported as “inactive” and the Potency [3] is reported as “inactive”. The Potency [8] was 61.1 µM (active), the Potency [5] was “inactive” and the Potency [7] was 54.9 µM (active).
